# Data published in PubChem BioAssay (NCI).
# The panel holds about 79,000 compounds, 15% with a hit somewhere; the sample as a whole holds those more often. Unmarked numbers belong to inactive results. Activity calls are given as the source filed them. Rule as the data show it: active = growth inhibition above about 70%; inactive = the rest.
# Columns and labels:
# [1] = NCI Yeast Anticancer Drug Screen. Data for the rad52 strain (AID 147);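 also: 0% = growth of vehicle-treated control cultures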; conditions: S. cerevisiae rad52 mutant growth inhibition, stronger effect = higher value
# Method in brief: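 Read-out: growth inhibition versus vehicle-treated controls. Cells were a DNA repair-deficient yeast strain treated with compounds.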
# [2] = NCI Yeast Anticancer Drug Screen. Data for the wt1 strain (AID 149);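 also: 0% = growth of vehicle-treated wt1 cultures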; conditions: S. cerevisiae wt1 strain (SPY 50644) growth inhibition, stronger effect = higher value
# Method in brief: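 Compounds are added to wt1 yeast cultures. Growth is then measured. Inhibition is expressed relative to vehicle-treated controls.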
# [3] = NCI Yeast Anticancer Drug Screen. Data for the rad50EPP+ strain (AID 151);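 also: 0% = growth of vehicle-treated control cultures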; conditions: S. cerevisiae rad50 mutant strain, stronger effect = higher value
# Method in brief: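 Growth inhibition read against vehicle controls in rad50EPP+ yeast, a strain altered in DNA damage repair, after compound exposure.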
# [4] = NCI Yeast Anticancer Drug Screen. Data for the mgt1 strain (AID 153); conditions: S. cerevisiae mgt1 mutant growth inhibition, stronger effect = higher value
# Method in brief: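 mgt1 yeast grown with test compound; read-out is growth inhibition versus vehicle-treated cultures.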
# [5] = NCI Yeast Anticancer Drug Screen. Data for the rad50 strain (AID 155);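 also: 0% = growth of vehicle-only cultures of the same strain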; conditions: S. cerevisiae rad50 strain growth inhibition, stronger effect = higher value
# Method in brief: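 Inhibition values express reduced yeast growth in compound-treated cultures relative to vehicle-treated controls.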
# [6] = NCI Yeast Anticancer Drug Screen. Data for the mec2-1 strain (AID 157); conditions: S. cerevisiae mec2-1 strain, stronger effect = higher value
# Method in brief: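 Yeast mec2-1 mutant treated with compound. Readout: growth inhibition vs vehicle controls.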
# [7] = NCI Yeast Anticancer Drug Screen. Data for the rad14 strain (AID 159);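 also: 0% = growth of vehicle-treated control cultures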; conditions: S. cerevisiae rad14 strain growth inhibition, stronger effect = higher value
# Method in brief: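 A mutant yeast strain defective in DNA damage repair is treated with compound; inhibition of its growth is scored against untreated, vehicle-exposed cultures.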
# [8] = NCI Yeast Anticancer Drug Screen. Data for the sgs1 mgt1 strain (AID 161);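 also: 0% = growth of cultures given vehicle only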; conditions: S. cerevisiae sgs1 mgt1 strain, stronger effect = higher value
# Method in brief: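 Inhibition of yeast growth, normalised to vehicle-treated controls, is reported for a strain bearing genetic alterations in DNA damage repair.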
# [9] = NCI Yeast Anticancer Drug Screen. Data for the CLN2oe strain (AID 163);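 also: 0% = growth of vehicle-only control cultures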; conditions: S. cerevisiae CLN2oe strain, stronger effect = higher value
# Method in brief: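 Read-out: yeast growth inhibition, expressed relative to vehicle-only controls. The strain bears an engineered cell-cycle alteration.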
# [10] = NCI Yeast Anticancer Drug Screen. Data for the cln2 rad14 strain (AID 165);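 also: 0% = growth equal to vehicle treated cultures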; conditions: S. cerevisiae cln2 rad14 strain, stronger effect = higher value
# Method in brief: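 cln2 rad14 yeast strain; compound exposure; growth inhibition read vs vehicle controls.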
# [11] = NCI Yeast Anticancer Drug Screen. Data for the bub3 strain (AID 167); conditions: S. cerevisiae bub3 mutant strain, stronger effect = higher value
# Method in brief: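 Steps: expose the mutant yeast strain to compound; grow alongside vehicle-treated cultures; measure growth; express inhibition against the vehicle cultures.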
# [12] = NCI Yeast Anticancer Drug Screen. Data for the wt2 strain (AID 169);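 also: 0% = growth of vehicle-treated yeast cultures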; conditions: S. cerevisiae wt2 strain growth inhibition, stronger effect = higher value
# Method in brief: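 Read-out: growth inhibition versus vehicle-treated control cultures after compound exposure of the yeast strain.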
# [13] = NCI Yeast Anticancer Drug Screen. Data for the mlh1 strain (AID 171);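 also: 0% = growth of vehicle-treated control cultures of the same strain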; conditions: S. cerevisiae mlh1 strain growth inhibition, stronger effect = higher value
# Method in brief: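 Read-out: growth inhibition versus vehicle controls. Strain: engineered yeast with a defined DNA repair or cell cycle defect, compound-treated.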
# [14] = NCI Yeast Anticancer Drug Screen. Data for the sgs1 strain (AID 173);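 also: 0% = growth of vehicle-only control cultures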; conditions: S. cerevisiae sgs1 mutant, stronger effect = higher value
# Method in brief: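 Read-out: yeast growth inhibition relative to vehicle controls, following compound exposure of a strain with a defined DNA repair/cell cycle alteration.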
# [15] = NCI Yeast Anticancer Drug Screen. Data for the mlh1 rad18 strain (AID 175); conditions: S. cerevisiae mlh1 rad18 strain growth inhibition, stronger effect = higher value
# Method in brief: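 Yeast w/ defined DNA-repair lesions; compound exposure; growth vs vehicle controls → % inhibition.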
# [16] = NCI Yeast Anticancer Drug Screen. Data for the rad18 strain (AID 177); conditions: S. cerevisiae rad18 mutant growth inhibition, stronger effect = higher value
# Method in brief: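 Readout: growth inhibition vs vehicle controls. Cells: genetically altered yeast strain, DNA repair defect.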
# [17] = at 5.0 µM (retest, dose inferred, filed as 0.5)
# [18] = at 50.0 µM (retest, dose inferred, filed as 5.0)
smiles,measurement,setting,value
CCCCN1C(=O)N(c2ccc(OCC)cc2)C2N(CCCC)C1C(C)(C)C2(C)C (stereo unspecified),growth inhibition,[1]; at 1.2 µM,-6%
same,growth inhibition,[1]; at 3.7 µM,-13%
same,growth inhibition,[1]; at 11.0 µM,3%
same,growth inhibition,[1]; at 33.0 µM,30%
same,growth inhibition,[1]; at 100.0 µM,86% (active)
same,growth inhibition,[2]; at 1.2 µM,-3%
same,growth inhibition,[2]; at 3.7 µM,3%
same,growth inhibition,[2]; at 11.0 µM,9%
same,growth inhibition,[2]; at 33.0 µM,19%
same,growth inhibition,[2]; at 100.0 µM,52%
same,growth inhibition,[3]; at 1.2 µM,-7%
same,growth inhibition,[3]; at 3.7 µM,-6%
same,growth inhibition,[3]; at 11.0 µM,7%
same,growth inhibition,[3]; at 33.0 µM,19%
same,growth inhibition,[3]; at 100.0 µM,30%
same,growth inhibition,[4]; at 1.2 µM,-4%
same,growth inhibition,[4]; at 3.7 µM,-7%
same,growth inhibition,[4]; at 11.0 µM,-6%
same,growth inhibition,[4]; at 33.0 µM,-7%
same,growth inhibition,[4]; at 100.0 µM,5%
same,growth inhibition,[5]; at 1.2 µM,-17%
same,growth inhibition,[5]; at 3.7 µM,-18%
same,growth inhibition,[5]; [17],0%
same,growth inhibition,[5]; at 11.0 µM,9%
same,growth inhibition,[5]; at 33.0 µM,35%
same,growth inhibition,[5]; [18],50%
same,growth inhibition,[5]; at 50.0 µM,49.6%
same,growth inhibition,[5]; at 100.0 µM,84% (active)
same,growth inhibition,[6]; at 1.2 µM,-5%
same,growth inhibition,[6]; at 3.7 µM,-4%
same,growth inhibition,[6]; [17],4%
same,growth inhibition,[6]; at 11.0 µM,-5%
same,growth inhibition,[6]; at 33.0 µM,-5%
same,growth inhibition,[6]; [18],62%
same,growth inhibition,[6]; at 50.0 µM,19.9%
same,growth inhibition,[6]; at 100.0 µM,22%
same,growth inhibition,[7]; at 1.2 µM,-1%
same,growth inhibition,[7]; at 3.7 µM,-6%
same,growth inhibition,[7]; at 11.0 µM,-6%
same,growth inhibition,[7]; at 33.0 µM,15%
same,growth inhibition,[7]; at 100.0 µM,72% (active)
same,growth inhibition,[8]; [17],12%
same,growth inhibition,[8]; [18],82% (active)
same,growth inhibition,[8]; at 50.0 µM,65.3%
same,growth inhibition,[9]; at 1.2 µM,-10%
same,growth inhibition,[9]; at 3.7 µM,-9%
same,growth inhibition,[9]; at 11.0 µM,-10%
same,growth inhibition,[9]; at 33.0 µM,-10%
same,growth inhibition,[9]; at 100.0 µM,0%
same,growth inhibition,[10]; [17],-3%
same,growth inhibition,[10]; [18],13%
same,growth inhibition,[10]; at 50.0 µM,21.1%
same,growth inhibition,[11]; at 1.2 µM,-9%
same,growth inhibition,[11]; at 3.7 µM,-7%
same,growth inhibition,[11]; [17],-2%
same,growth inhibition,[11]; at 11.0 µM,-12%
same,growth inhibition,[11]; at 33.0 µM,-11%
same,growth inhibition,[11]; [18],24%
same,growth inhibition,[11]; at 50.0 µM,27.9%
same,growth inhibition,[11]; at 100.0 µM,25%
same,growth inhibition,[12]; at 1.2 µM,-3%
same,growth inhibition,[12]; at 3.7 µM,4%
same,growth inhibition,[12]; at 11.0 µM,12%
same,growth inhibition,[12]; at 33.0 µM,26%
same,growth inhibition,[12]; at 100.0 µM,91% (active)
same,growth inhibition,[13]; at 1.2 µM,-6%
same,growth inhibition,[13]; at 3.7 µM,-11%
same,growth inhibition,[13]; at 11.0 µM,-9%
same,growth inhibition,[13]; at 33.0 µM,-3%
same,growth inhibition,[13]; at 100.0 µM,79% (active)
same,growth inhibition,[14]; at 1.2 µM,-2%
same,growth inhibition,[14]; at 3.7 µM,-2%
same,growth inhibition,[14]; at 11.0 µM,20%
same,growth inhibition,[14]; at 33.0 µM,57%
same,growth inhibition,[14]; at 100.0 µM,95% (active)
same,growth inhibition,[15]; [17],13%
same,growth inhibition,[15]; [18],84% (active)
same,growth inhibition,[15]; at 50.0 µM,54.1%
same,growth inhibition,[16]; at 1.2 µM,-7%
same,growth inhibition,[16]; at 3.7 µM,0%
same,growth inhibition,[16]; at 11.0 µM,27%
same,growth inhibition,[16]; at 33.0 µM,74% (active)
same,growth inhibition,[16]; at 100.0 µM,93% (active)
O=C1CSC(/C=C/c2ccccc2)N1c1ccc(-c2ccc(-n3c(-c4ccccc4)nc4ccccc4c3=O)cc2)cc1 (stereo unspecified),growth inhibition,[1]; at 1.2 µM,-2%
same,growth inhibition,[1]; at 3.7 µM,1%
same,growth inhibition,[1]; at 11.0 µM,4%
same,growth inhibition,[1]; at 33.0 µM,15%
same,growth inhibition,[1]; at 100.0 µM,61%
same,growth inhibition,[2]; at 1.2 µM,-2%
same,growth inhibition,[2]; at 3.7 µM,-2%
same,growth inhibition,[2]; at 11.0 µM,-3%
same,growth inhibition,[2]; at 33.0 µM,-6%
same,growth inhibition,[2]; at 100.0 µM,14%
same,growth inhibition,[3]; at 1.2 µM,2%
same,growth inhibition,[3]; at 3.7 µM,10%
same,growth inhibition,[3]; at 11.0 µM,19%
same,growth inhibition,[3]; at 33.0 µM,28%
same,growth inhibition,[3]; at 100.0 µM,29%
same,growth inhibition,[4]; at 1.2 µM,-2%
same,growth inhibition,[4]; at 3.7 µM,-2%
same,growth inhibition,[4]; at 11.0 µM,-4%
same,growth inhibition,[4]; at 33.0 µM,19%
same,growth inhibition,[4]; at 100.0 µM,81% (active)
same,growth inhibition,[5]; at 1.2 µM,-1%
same,growth inhibition,[5]; at 3.7 µM,3%
same,growth inhibition,[5]; [17],-9%
same,growth inhibition,[5]; at 11.0 µM,5%
same,growth inhibition,[5]; at 33.0 µM,22%
same,growth inhibition,[5]; [18],78% (active)
same,growth inhibition,[5]; at 50.0 µM,75.5% (active)
same,growth inhibition,[5]; at 100.0 µM,58%
same,growth inhibition,[6]; at 1.2 µM,-1%
same,growth inhibition,[6]; at 3.7 µM,0%
same,growth inhibition,[6]; [17],0%
same,growth inhibition,[6]; at 11.0 µM,1%
same,growth inhibition,[6]; at 33.0 µM,7%
same,growth inhibition,[6]; [18],45%
same,growth inhibition,[6]; at 50.0 µM,42.5%
same,growth inhibition,[6]; at 100.0 µM,67%
same,growth inhibition,[7]; at 1.2 µM,1%
same,growth inhibition,[7]; at 3.7 µM,2%
same,growth inhibition,[7]; at 11.0 µM,9%
same,growth inhibition,[7]; at 33.0 µM,31%
same,growth inhibition,[7]; at 100.0 µM,79% (active)
same,growth inhibition,[8]; [17],-1%
same,growth inhibition,[8]; [18],5%
same,growth inhibition,[8]; at 50.0 µM,87.2% (active)
same,growth inhibition,[9]; at 1.2 µM,2%
same,growth inhibition,[9]; at 3.7 µM,-1%
same,growth inhibition,[9]; at 11.0 µM,-6%
same,growth inhibition,[9]; at 33.0 µM,-9%
same,growth inhibition,[9]; at 100.0 µM,22%
same,growth inhibition,[10]; [17],9%
same,growth inhibition,[10]; [18],42%
same,growth inhibition,[10]; at 50.0 µM,32.5%
same,growth inhibition,[11]; at 1.2 µM,4%
same,growth inhibition,[11]; at 3.7 µM,12%
same,growth inhibition,[11]; [17],-6%
same,growth inhibition,[11]; at 11.0 µM,22%
same,growth inhibition,[11]; at 33.0 µM,35%
same,growth inhibition,[11]; [18],65%
same,growth inhibition,[11]; at 50.0 µM,75% (active)
same,growth inhibition,[11]; at 100.0 µM,79% (active)
same,growth inhibition,[12]; at 1.2 µM,-3%
same,growth inhibition,[12]; at 3.7 µM,-3%
same,growth inhibition,[12]; at 11.0 µM,-4%
same,growth inhibition,[12]; at 33.0 µM,5%
same,growth inhibition,[12]; at 100.0 µM,62%
same,growth inhibition,[13]; at 1.2 µM,-2%
same,growth inhibition,[13]; at 3.7 µM,-1%
same,growth inhibition,[13]; at 11.0 µM,-2%
same,growth inhibition,[13]; at 33.0 µM,18%
same,growth inhibition,[13]; at 100.0 µM,77% (active)
same,growth inhibition,[14]; at 1.2 µM,-2%
same,growth inhibition,[14]; at 3.7 µM,-2%
same,growth inhibition,[14]; at 11.0 µM,0%
same,growth inhibition,[14]; at 33.0 µM,17%
same,growth inhibition,[14]; at 100.0 µM,61%
same,growth inhibition,[15]; [17],-6%
same,growth inhibition,[15]; [18],91% (active)
same,growth inhibition,[15]; at 50.0 µM,84.3% (active)
same,growth inhibition,[16]; at 1.2 µM,-3%
same,growth inhibition,[16]; at 3.7 µM,1%
same,growth inhibition,[16]; at 11.0 µM,5%
same,growth inhibition,[16]; at 33.0 µM,13%
same,growth inhibition,[16]; at 100.0 µM,46%
